Data as given in PubChem BioAssay AID504332 (National Center for Advancing Translational Sciences (NCATS), 2011).
Among all 350,000 compounds or so, about 31,000 (8.9%) were called active. Not shown: some 15% with an inconclusive outcome. The full list was thinned out, with actives kept by preference. Unmarked numbers belong to inactive results. The call rests on the fitted dose curve; in most records, active means well fitted inhibition curve with a large enough effect; inconclusive means small, poorly fitted or top-dose-only effect; inactive means no such curve, though single readings can be large or run the other way.

Molecular target: Histone-lysine N-methyltransferase EHMT2 (Homo sapiens) (UniProt Q96KQ7)
Assay: qHTS Assay for Inhibitors of Histone Lysine Methyltransferase G9a; further: nearly all actives have a fitted effect of over 75% in size
Conditions: G9a H3K9 monomethylation, AlphaScreen, 2 h; series mostly up to 59 µM; activity, negative = inhibition: at the top concentration
Summary of the method: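 Quantitative HTS format: methyltransferase activity on a biotin-tagged H3K9 peptide is measured by AlphaScreen, using a rabbit anti-monomethyl-H3K9 antibody with streptavidin donor and anti-IgG acceptor beads. Final levels are 20 nM enzyme, 500 nM peptide, 20 uM SAM; 2 h RT.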
On the % scale 0 is the no-effect control and ±100 the full control effect; potency means the concentration at half of the fitted maximal effect.

Chain of Histone-lysine N-methyltransferase EHMT2 (Homo sapiens) (Q96KQ7 913-1193 limits assumed): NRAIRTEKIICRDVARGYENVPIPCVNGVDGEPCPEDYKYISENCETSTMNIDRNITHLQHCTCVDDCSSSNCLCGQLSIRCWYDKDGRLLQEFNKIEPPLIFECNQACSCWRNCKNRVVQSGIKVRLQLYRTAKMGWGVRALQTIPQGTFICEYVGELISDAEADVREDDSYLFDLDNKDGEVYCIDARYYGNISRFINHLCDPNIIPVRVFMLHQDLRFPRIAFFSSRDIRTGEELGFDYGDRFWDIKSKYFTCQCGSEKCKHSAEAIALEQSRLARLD

Structure (SMILES) | activity, negative = inhibition | Potency
COc1cccc(-c2nc(S(=O)(=O)c3ccc(C)cc3)c(NCc3ccccc3)o2)c1 | -39.8% (inactive) | 
CCCNC(=O)c1ccc(N2CCC3(CC2)CC(c2cccc(Br)c2)=NO3)c(NC(=O)c2ccco2)c1 | 7.48% [at 2.33 µM] | 
O=C(c1cccs1)N1CCC(c2nc3ccccc3s2)CC1 |  | 39.8 µM (active)
COc1ccccc1N1CCN(c2ncnc3onc(-c4ccc(F)cc4)c23)CC1 | -23% (inactive) | 
O=C1CSC(=S)N1/N=C/c1ccc(O)c([N+](=O)[O-])c1 |  | 14.1 µM (active)
COC(=O)c1ccc(CNC(=O)c2ccc3oc(C(C)C)nc3c2)cc1 | 29.5% [at 102 µM] (inactive) | 
COc1ccc(-c2nc(CS(=O)(=O)CC(=O)NCc3cccc(Br)c3)c(C)o2)cc1 |  | 44.7 µM (active)
NS(=O)(=O)c1ccc(NC(=S)NC(=O)c2cccc(Br)c2)cc1 | -4.74% [at 102 µM] (inactive) | 
Cc1ccc(C(c2sc3nc(C)nn3c2O)N2CCN(c3ccccc3)CC2)cc1 (configuration not stated) | 15.6% [at 12.7 µM] (inactive) | 
COc1cc(CN(CC2CCCO2)C(=O)c2ccccc2F)cc(OC)c1OC (configuration not stated) | -3.03% (inactive) | 
C/C(=N\NC(=S)NCc1ccccc1)C1CCCCC1 |  | 35.5 µM (active)
CNS(=O)(=O)c1cccc(C(=O)NC2CCCc3ccccc32)c1 (configuration not stated) | -3.96% [at 102 µM] (inactive) | 
COc1cc(NC(=O)Nc2ccc(C)cc2)cc([N+](=O)[O-])c1 | 9.42% [at 2.33 µM] (inactive) | 
CC(=O)Nc1ccc(S(=O)(=O)Nc2nccc(/C=C/c3ccccc3F)n2)cc1 | -3.27% [at 102 µM] | 
Cc1nc2ccc(NC(=O)N3CCC(c4ccccc4)C3)cc2nc1C (configuration not stated) | 12.3% [at 12.7 µM] (inactive) | 
COc1cc(C(=O)NCC(c2ccc(Cl)cc2)N2CCOCC2)cc(OC)c1OC (configuration not stated) | 10.8% (inactive) | 
O=C(COC(=O)CNC(=O)C1CCCCC1)Nc1cccc(F)c1 | -1.37% [at 12.7 µM] (inactive) | 
COc1cccc(CNCCc2c[nH]c3ccccc23)c1OCc1ccccc1F |  | 44.7 µM (active)
CCOc1ccc(CCNC(=O)COC(=O)c2ccc(F)c(S(=O)(=O)N3CCOCC3)c2)cc1OCC | -4.3% [at 0.501 µM] | 
CCSc1nnc2c(n1)OC(c1ccc(OCC(=O)O)cc1)Nc1ccccc1-2 (configuration not stated) | -45.6% (inactive) | 
Cc1occc1C(=O)Nc1nnc(-c2ccncc2)s1 | -37.1% [at 12.7 µM] (inactive) | 
COc1cccc(N2CCN(C(=O)CCCCCn3c(=O)[nH]c4ccccc4c3=O)CC2)c1 | 3.2% (inactive) | 
COCc1cc(C(C)=O)ccc1OC | -11.9% [at 12.7 µM] | 
CC1CCN(c2ccc([N+](=O)[O-])cc2C(N)=O)CC1 | 10.6% [at 102 µM] (inactive) | 

Structure (SMILES) | activity, negative = inhibition | Potency
O=C(COC(=O)c1cccc(Cl)c1)Nc1ccc2[nH]c(=O)[nH]c2c1 | 10.7% [at 2.33 µM] | 
Cc1ccc(Cn2c(CCCNC(=O)C3CCCCC3)nc3ccccc32)cc1 | -38.9% (inactive) | 
Cc1ccccc1NC(=O)Cn1c(=O)n(CCc2ccccc2)c(=O)c2ccccc21 | 3.53% (inactive) | 
Cc1oc(-c2ccccc2)nc1Cn1c(SCc2cccc(C(F)(F)F)c2)nc2cccnc21 | -29.7% (inactive) | 
CCOc1ccc(N/C=C/C(=O)c2cc(OC)c(OC)c(OC)c2)cc1 | -10.6% [at 0.501 µM] | 
COc1cc(Cl)c(NC(=O)C(NS(=O)(=O)c2cccs2)C(C)C)c(OC)c1 (configuration not stated) | 10.2% (inactive) | 
CCN(CC)c1ccc(S(=O)(=O)N2CCCCC2)cc1NC(=O)C1=COCCO1 | -30.4% [at 102 µM] (inactive) | 
COC(=O)N/N=C/c1cn(CCCOc2ccc(C)cc2)c2ccccc12 | 22.5% (inactive) | 
Cc1ccc(CNC(=O)CCc2c(C)nn(-c3ccc(N4CCCC4)nn3)c2C)cc1 | 18.4% (inactive) | 
COc1cccc(N2CCN(CC(=O)Nc3ccnn3C3CCCC3)CC2)c1 | 3.38% [at 12.7 µM] (inactive) | 
Cc1cccc(N2CCN(C(=O)c3cnc(N4CCCC4)nc3C)CC2)c1C | 5.62% [at 12.7 µM] (inactive) | 
COc1cc(/C=N/NC(=O)c2ccc(N3CCCC3=O)cc2)ccc1O | 65.8% [at 102 µM] | 
Nc1ccc(Nc2ccccc2)cc1 |  | 4.47 µM (active)
COc1ccccc1C(=O)NN1C(=O)C2C3C=CC(O3)C2C1=O (configuration not stated) |  | 35.5 µM (active)
CSC1=N/C(=C\C=C\c2cccs2)C(=O)S1 |  | 7.94 µM (active)
CN(CC(=O)Nc1ccc(OC(F)(F)F)cc1)C(=O)C1CCC1 | -37% [at 12.7 µM] (inactive) | 
Cc1cc(F)ccc1NC1(c2ccccc2)C(=O)c2ccccc2C1=O |  | 14.1 µM (active)
COc1cc(OC)c(C(=O)NC2CCCCCC2)cc1OC | 13.1% [at 12.7 µM] (inactive) | 
Cc1ccc2c(=O)c(C(=O)c3ccc(F)cc3)cn(CC(=O)NC3CCCCC3)c2n1 | -25.3% (inactive) | 
CCCC(=O)C1CCN(Cc2ccccc2)CC1 | -1.84% [at 102 µM] (inactive) | 
C/C(=N\NC(=O)Cc1ccc(Cl)cc1)c1ccccn1 | 32.8% [at 102 µM] | 
CN1CCN(S(=O)(=O)c2ccc(NC(=S)NC(=O)C3CC3)cc2)CC1 | -24.7% (inactive) | 
CCC1(C)NC(=O)N(CC(=O)N2CCN(c3cccc(Cl)c3)CC2)C1=O (configuration not stated) | 17.9% [at 2.33 µM] (inactive) | 
